From PubChem BioAssay AID2596 (National Center for Advancing Translational Sciences (NCATS), 2010)
Records with an inconclusive call do not appear. The source made the active and inactive calls. The call rests on the fitted dose curve; in most records, active means well fitted inhibition curve with a large enough effect; inconclusive means small, poorly fitted or top-dose-only effect, or effect the other way; inactive means flat fitted curve, though single readings scatter.

Target: Lysosomal acid glucosylceramidase (Homo sapiens) (UniProt P04062)
Assay: qHTS Assay for Inhibitors and Activators of N370S glucocerebrosidase as a Potential Chaperone Treatment of Gaucher Disease: Purified N370S Glucocerebrosidase Cleavage of Glucosylceramide
Conditions: purified N370S GCase; series mostly up to 77.6 µM
Excerpt: NIH Chemical Genomics Center [NCGC]
NIH Molecular Libraries Probe Production Centers Network [MLPCN]
Assay Submitter (PI): Wei Zheng
Glucocerebrosidase (GC) catalyzes the hydrolysis of beta-glucocerebroside to glucose and ceramide in lysosomes. Mutations in the glucocerebrosidase gene result in Gaucher disease, an autosomal recessive lysosomal storage disorder. Many of the mutations encountered in patients with Gaucher disease are missense alterations that may cause misfolding, decreased stability and/or mistrafficking of this lysosomal protein. […] These inhibitors include iminosugar analogs and three non-iminosugar inhibitors identified from a previous HTS of 62,000 compounds with the wild type recombinant enzyme. However, the enhancement of enzyme activity by the chaperone action of an enzyme inhibitor must be balanced against the direct inhibition of the enzyme. An enzyme activator could also function as a chaperone by binding to the enzyme and helping to correct its misfolding and mistrafficking. While activators for GC have not yet been identified, they may have better therapeutic potential than inhibitors. Therefore the discovery and development of chemical activators may provide a new strategy for the chaperone therapy.
We have optimized a new assay using N370S mutant GC derived from the spleen of a Gaucher patient. […] In addition, the MLPCN compound library has expanded, which increases the chance of finding new and better probes.
This assay characterizes compound activity using purified, mutant enzyme cleavage of the native substrate for the enzyme instead of mutant enzyme from tissue homogenate. Compound activity differences may be due to the absence of endogenous cofactors found in tissue homogenate as well as inherent differences in enzyme stability and catalytic activity using the difference substrates.
NCGC Assay Protocol Summary:
This is an enzyme assay using glucosylceramide from soy (Avanti Polar Lipids Catalog #: 131304P) as the substrate and recombinant human glucocerebrosidase as the enzyme preparation. Upon hydrolysis of the substrate, the glucose product can be detected using the Amplex Red Glucose Oxidase Assay Kit (Invitrogen catalog #: A22189). The product of this reaction can be read with a fluorescence plate reader with an excitation at 573 nm and an emission at 610 nm. Data were normalized to the controls for basal activity (without enzyme) and 100% activity (with enzyme). The AC50 values were determined from concentration-response data modeled with the standard Hill equation.
Assay buffer for enzyme reaction: 50 mM citric acid (titrated with potassium phosphate to pH 5.9), 0.01% Tween-20 (pH 5.9 is an optimal condition for this enzyme assay)
Assay buffer for Amplex Red reaction: Tris-HCl, pH 7.5
1536-well assay protocol for the glucocerebrosidase assay:
(1) Add 2 ul/well glucocerebrosidase enzyme solution (5 nM final)
(2) Add 23 nL compounds in DMSO solution. The final titration was 0.7 nM to 77 uM.
(3) Add 1 ul of glucosylceramide solution (50 uM final)
(4) Incubate at 37C for 40 min
(5) Add 2 ul tris-HCl buffer with Amplex Red reagents
(6) Incubate 45 min at room temperature.
(7) Detect the assay plate in a ViewLux plate reader (PerkinElmer) with Ex=573 nm and Em=610nm.
Keywords: Glucocerebrosidase, beta-glucosidase, Gaucher Disease, pharmacological chaperone, chaperone therapy, high throughput screening, glucocerebrosidase inhibitor, MLSMR, MLSCN, NIH Roadmap, qHTS and NCGC

Sequence of Lysosomal acid glucosylceramidase (Homo sapiens) (P04062 whole entry N409S): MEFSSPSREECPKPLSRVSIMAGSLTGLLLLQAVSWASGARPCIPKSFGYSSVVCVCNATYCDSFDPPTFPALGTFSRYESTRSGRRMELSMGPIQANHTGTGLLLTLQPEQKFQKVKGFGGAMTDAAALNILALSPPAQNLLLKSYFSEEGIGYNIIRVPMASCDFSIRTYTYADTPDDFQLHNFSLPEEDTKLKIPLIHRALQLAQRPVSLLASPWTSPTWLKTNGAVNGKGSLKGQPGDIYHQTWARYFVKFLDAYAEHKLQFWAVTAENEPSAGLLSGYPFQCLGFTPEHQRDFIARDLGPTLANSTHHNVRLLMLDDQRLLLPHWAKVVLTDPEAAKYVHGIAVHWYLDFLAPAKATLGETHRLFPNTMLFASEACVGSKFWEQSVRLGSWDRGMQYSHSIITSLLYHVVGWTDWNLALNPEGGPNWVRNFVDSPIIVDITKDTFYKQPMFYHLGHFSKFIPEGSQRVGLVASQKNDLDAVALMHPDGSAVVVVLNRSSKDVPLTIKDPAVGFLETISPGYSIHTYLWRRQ

Potency, inactive:
CC(=O)Nc1ccc(NC(=O)COc2ccccc2C(=O)Nc2cccc(Cl)c2Cl)cc1
Cc1cc(C)n2ncc(C(=O)Nc3cccc(O)c3)c2n1
O=S(=O)(c1ccc(Cl)cc1)N1CCN(c2nc(-c3cccs3)nc3ccccc23)CC1
Cc1ccccc1S(=O)(=O)N1CCN(c2nc(-c3cccs3)nc3ccccc23)CC1
Nc1nc(-c2ccccc2)c(N=Nc2ccc(Cl)cc2)s1
O=S(=O)(c1ccc(F)cc1)N1CCN(c2nc(-c3ccccc3)nc3cc(Cl)ccc23)CC1
CCCNC(=O)COC(=O)c1ccccc1OCC(=O)Nc1ccc(Br)cc1
COc1ccc(N(CC(=O)NC2CCCCC2)S(=O)(=O)c2c(C)[nH]c(=O)[nH]c2=O)cc1
O=S(=O)(c1ccc(Cl)cc1)N1CCN(c2nc(-c3ccc(F)cc3)nc3cc(Cl)ccc23)CC1
O=S(=O)(c1ccc(Cl)cc1)N1CCN(c2nc(-c3ccc(Cl)cc3)nc3ccccc23)CC1
COc1cc(OC)c2c(N)c(C#N)c(C(F)(F)C(F)(F)F)nc2c1
c1ccc(CNc2nc(-c3cccs3)nc3ccccc23)cc1
Clc1ccccc1-c1nccc(NCc2ccccc2)n1
COc1ccc(-c2nc(N3CCN(S(=O)(=O)c4ccc(F)cc4)CC3)c3ccccc3n2)cc1
O=S(=O)(c1ccc(F)cc1)N1CCN(c2nc(-c3ccc(F)cc3)nc3cc(Cl)ccc23)CC1
CC(C)(C)c1ccc(S(=O)(=O)N2CCN(c3nc(-c4cccs4)nc4ccccc34)CC2)cc1
O=S(=O)(c1ccc2c(c1)OCCO2)N1CCN(c2nc(-c3cccs3)nc3ccccc23)CC1
CCC(C)c1ccc(NC(=O)c2cnn3c(C(F)F)cc(C)nc23)cc1 (configuration not stated)
COc1cccc(S(=O)(=O)N2CCN(c3nc(-c4cccs4)nc4ccccc34)CC2)c1
O=C(Nc1cnn(Cc2ccc(F)cc2)c1)c1cnn2c(C(F)F)cc(-c3ccccc3)nc12
Cc1ccc(S(=O)(=O)N2CCN(c3nc(-c4cccs4)nc4ccccc34)CC2)cc1
O=S(=O)(c1cccc(C(F)(F)F)c1)N1CCN(c2nc(-c3cccs3)nc3cc(Cl)ccc23)CC1
